# Values quoted from earlier work, collected in PubChem BioAssay AID977611.
# The campaign covered roughly 3,900 compounds. About 3,900 (100%) were called active. Cut-off not given; nearly all actives show Kd up to about 4200 µM. So high a share suggests a set chosen from earlier hits. This is one part of the list. Starred links: 1 amine or outer side, 2 acyl side, 3 side chain; linkers in the order of their positions; H or OH if unused. *1 amine or outer side, *2 acyl side, *3 side chain or, on linkers, in order; H or OH if unused. Positions of bridges follow the written chain, without caps; N, C: chain ends. Where a SMILES comes first, the peptide text is derived from it. Non-standard residues stand in square brackets, D forms with d. Square brackets hold non-standard residues; d marks the D form. Residues, ends and D or L forms follow the SMILES beside them. Bridges are numbered along the chain shown (N, C = ends). Peptide text beside a SMILES is read from it. [ ]: non-standard residue; d: D form. The star is where a group is joined. X1 = O=C([C@@H]1CC[C@H](O)N1[*:1])[*:2]; Orn(CH(NH2)2) = NC(N)NCCC[C@H](N)C(=O)O; TBMB = c1c(C[*:1])cc(C[*:3])cc1C[*:2]; Lys(Me2) = CN(C)CCCC[C@H](N)C(=O)O; Lys(Me) = CNCCCC[C@H](N)C(=O)O; S5 = C=CCCC[C@](C)(N)C(=O)O; Butyryl = CCCC(=O)*
# Test: PubChem AID 977611
# Conditions: PDB protein-ligand complexes, literature Kd
molecule,measurement,setting,value
CC[C@H](C)[C@H](NC(=O)[C@@H]1CCCN1C(=O)CNC(=O)[C@H](C)N)C(=O)N[C@@H](CO)C(=O)N[C@@H](CC(C)C)C(=O)N[C@@H](CC(N)=O)C(=O)N[C@@H](Cc1c[nH]c2ccccc12)C(=O)N[C@@H](Cc1ccccc1)C(=O)N[C@@H](CCC(=O)O)C(=O)N[C@@H](CCC(=O)O)C(=O)N[C@@H](CC(C)C)C(=O)N[C@@H](CO)C(=O)N[C@@H](C)C=O (H-AGPISLNWFEELSA-aldehyde),Kd,"protein: Partner and localizer of BRCA2, PDB entry 3eu7",0.66 µM (active)
CC[C@H](C)[C@@H]1NC(=O)[C@@](C)(NC(=O)[C@H](CCC(N)=O)NC(=O)[C@@H]2CCCN2C(=O)[C@H](Cc2c[nH]c3ccccc23)NC(=O)[C@@H](N)CCCNC(N)N)CCC/C=C\C/C=C/[C@@](C)(C(=O)N[C@@H](Cc2c[nH]cn2)C(=O)N[C@H](C(=O)N[C@@H](CCCNC(N)N)C(=O)N[C@@H](CCCNC(N)N)C(=O)N[C@H](C(=O)N[C@@H](Cc2c[nH]c3ccccc23)C(=O)O)C(C)C)C(C)C)NC(=O)[C@H](CC(=O)O)NC(=O)[C@H](CC(C)C)NC1=O (H-[Orn(CH(NH2)2)]WPQ[S5]ILD[X1]HV[Orn(CH(NH2)2)][Orn(CH(NH2)2)]VW-OH; staple (Z) 5-9),Kd,"protein: Catenin beta-1, PDB entry 4djs",0.013 µM (active)
H-TKQTARK(Ac)S-NH2,Kd,"protein: Protein AF-9 AF9 YEATS, PDB entry 4tmp",3.7 µM (active)
H-GCARSEG-OH,Kd,"protein: WD repeat-containing protein 5, WDR5, PDB entry 4es0",0.103 µM (active)
C[C@H](N)C(=O)N[C@@H](CCCN=C(N)N)C(=O)N[C@H](C(=O)N[C@@H](CCCCN)C(=O)N[C@@H](CCC(N)=O)C(=O)N[C@H](C(=O)N[C@@H](C)C(=O)N[C@@H](CCCN=C(N)N)C(=O)N[C@@H](CCCCN)C(=O)N[C@@H](CO)C(=O)N[C@H](C(=O)NCC(=O)O)[C@@H](C)O)[C@@H](C)O)[C@@H](C)O,Kd,"protein: histone acetyltransferase Hat1p/Hat2p/H4 peptide complex, PDB entry 4psx",0.34 µM (active)
CCCC(=O)NCCCC[C@H](NC(=O)[C@]1([C@@H](C)O)N[C@@](O)([C@@H](N)CCCN=C(N)N)O1)C(=O)N[C@@H](CCC(N)=O)C(=O)N[C@H](C(=O)N[C@@H](C)C(=O)N[C@@H](CCCN=C(N)N)C(=O)O)[C@@H](C)O (H-[X1]K(Butyryl)QTAR-OH),Kd,"protein: NAD-DEPENDENT PROTEIN DEACETYLASE SIRTUIN-3, MITOCHONDRIAL Sirt3, PDB entry 4v1c",25.1 µM (active)
C[C@H](N)C(=O)N[C@@H](C)C(=O)N[C@@H](C)C(=O)N[C@@H](C)C(=O)N[C@@H](C)C(=O)N[C@@H](C)C(=O)N[C@@H](C)C(=O)N[C@@H](C)C(=O)N[C@@H](C)C(=O)N[C@@H](C)C(=O)O,Kd,"protein: Transportin 1 (Trn1), PDB entry 2z5o",1 µM (active)
C[C@H](N)C(=O)N[C@@H](CCCN=C(N)N)C(=O)N[C@H](C(=O)N[C@@H](CCCCN)C(=O)N[C@@H](CCC(N)=O)C(=O)N[C@H](C(=O)N[C@@H](C)C(=O)N[C@@H](CCCN=C(N)N)C(=O)N[C@@H](CCCCN)C(=O)N[C@@H](CO)C(=O)O)[C@@H](C)O)[C@@H](C)O,Kd,"protein: DNA (cytosine-5)-methyltransferase 3A DNMT3A-DNMT3L, PDB entry 4u7t",2.14 µM (active)
H-ARTAA-OH,Kd,"protein: WD repeat-containing protein 5 WDR5, PDB entry 4o45",70 µM (active)
CNCCCC[C@H](NC(=O)[C@H](CCCNC(N)N)NC(=O)[C@H](C)NC(=O)[C@@H](NC(=O)[C@H](CCC(N)=O)NC(=O)[C@H](CCCCNC)NC(=O)[C@@H](N)[C@@H](C)O)[C@@H](C)O)C(=O)N[C@@H](CO)C(=O)N[C@H](C(=O)O)[C@@H](C)O (H-T[Lys(Me)]QTA[Orn(CH(NH2)2)][Lys(Me)]ST-OH),Kd,"protein: SAWADEE HOMEODOMAIN HOMOLOG 1, PDB entry 4iuv",1.9 µM (active)
CNCCCC[C@H](NC(=O)[C@H](CCCNC(N)N)NC(=O)[C@H](C)NC(=O)[C@@H](NC(=O)[C@H](CCC(N)=O)NC(=O)[C@H](CCCCN)NC(=O)[C@@H](N)[C@@H](C)O)[C@@H](C)O)C(=O)N[C@@H](CO)C(=O)O (H-TKQTA[Orn(CH(NH2)2)][Lys(Me)]S-OH),Kd,"protein: SAWADEE HOMEODOMAIN HOMOLOG 1, PDB entry 4iuu",2.22 µM (active)
C[C@H](NC(=O)[C@@H](NC(=O)[C@H](CCC(N)=O)NC(=O)[C@H](CCCCN)NC(=O)[C@@H](N)[C@@H](C)O)[C@@H](C)O)C(=O)N[C@@H](CCCNC(N)N)C(=O)N[C@@H](CCCCN(C)C)C(=O)N[C@@H](CO)C(=O)O (H-TKQTA[Orn(CH(NH2)2)][Lys(Me2)]S-OH),Kd,"protein: SAWADEE HOMEODOMAIN HOMOLOG 1, PDB entry 4iut",1.9 µM (active)
CC(C)C[C@H](NC(=O)[C@H](C)NC(=O)[C@H](CC(=O)O)NC(=O)[C@H](CC(C)C)NC(=O)[C@@H](N)CC(=O)O)C(=O)N[C@@H](CC(C)C)C(=O)N[C@@H](C)C(=O)N[C@@H](CC(=O)O)C(=O)N[C@@H](CC(C)C)C(=O)N[C@@H](CCC(=O)O)C(=O)O (H-DLDALLADLE-OH),Kd,"protein: Alpha-parvin, PDB entry 2k2r",1300 µM (active)
CC(C)[C@H](NC(=O)[C@H](CCC(N)=O)NC(=O)[C@@H](NC(=O)[C@H](CCC(=O)O)NC(=O)[C@H](CCCNC(N)N)NC(=O)[C@H](CCCNC(N)N)NC(=O)[C@@H](NC(=O)[C@H](CCCNC(N)N)NC(=O)[C@H](CO)NC(=O)[C@H](CO)NC(=O)[C@@H](N)CCCNC(N)N)[C@@H](C)O)[C@@H](C)O)C(=O)O (H-[Orn(CH(NH2)2)]SS[Orn(CH(NH2)2)]T[Orn(CH(NH2)2)][Orn(CH(NH2)2)]ETQV-OH),Kd,"protein: second PDZ domain of MAGI-1 (Membrane-associated guanylate kinase), PDB entry 2kpl",0.23 µM (active)
CSCC[C@H](NC(=O)[C@H](CC(C)C)NC(=O)[C@H](C)NC(=O)[C@H](CC(=O)O)NC(=O)[C@H](CC(C)C)NC(=O)[C@H](C)NC(=O)[C@H](C)NC(=O)[C@@H](NC(=O)[C@H](C)NC(=O)[C@H](C)N)[C@@H](C)O)C(=O)N[C@@H](C)C(=O)N[C@@H](CO)C(=O)N[C@@H](CC(C)C)C(=O)O (H-AATAALDALMASL-OH),Kd,"protein: Protein-tyrosine kinase 2-beta, Pyk2 FAT domain, PDB entry 3u3f",8 µM (active)
CC(C)C[C@H](NC(=O)[C@H](CCCNC(N)N)NC(=O)[C@@H](NC(=O)[C@H](CC(=O)O)NC(=O)[C@@H](N)CCC(N)=O)[C@@H](C)O)C(=O)O (HELM PEPTIDE1{Q.D.T.[NC(N)NCCC[C@H](N[*:1])C(=O)[*:2]].L}$$$$V2.0),Kd,"protein: Na(+)/H(+) exchange regulatory cofactor NHE-RF1, PDB entry 2m0u",0.365 µM (active)
same,Kd,"protein: Na(+)/H(+) exchange regulatory cofactor NHE-RF1, PDB entry 2m0v",1.08 µM (active)
CC(C)[C@H](NC(=O)[C@H](CCC(N)=O)NC(=O)[C@@H](NC(=O)[C@H](CCC(=O)O)NC(=O)[C@H](CC(N)=O)NC(=O)[C@H](CCCNC(N)N)NC(=O)[C@H](CCC(N)=O)NC(=O)[C@H](CCCNC(N)N)NC(=O)[C@@H](NC(=O)[C@H](CCCNC(N)N)NC(=O)[C@@H]1CC[C@H](O)N1)[C@@H](C)O)[C@@H](C)O)C(=O)O (H-[X1][Orn(CH(NH2)2)]T[Orn(CH(NH2)2)]Q[Orn(CH(NH2)2)]NETQV-OH),Kd,"protein: Disks large homolog 1, PDB entry 2m3m",9.63 µM (active)
CC(C)C[C@H](NC(=O)[C@H](CCC(=O)O)NC(=O)[C@H](CC(C)C)NC(=O)[C@H](CC(C)C)NC(=O)[C@H](CC(C)C)NC(=O)[C@H](CCCNC(N)N)NC(=O)[C@H](CC(=O)O)NC(=O)[C@H](CC(C)C)NC(=O)[C@H](CCC(=O)O)NC(=O)[C@H](CO)NC(=O)[C@@H](N)CC(C)C)C(=O)N[C@@H](CC(N)=O)C(=O)O (H-LSELD[Orn(CH(NH2)2)]LLLELN-OH),Kd,"protein: Focal Adhesion Targeting Domain(FAT), PDB entry 1ow8",4 µM (active)
CC(C)C[C@H](NC(=O)[C@H](C)NC(=O)[C@H](C)NC(=O)[C@H](CC(C)C)NC(=O)[C@H](CCCNC(N)N)NC(=O)[C@H](CCCNC(N)N)NC(=O)[C@H](CO)NC(=O)[C@H](CC(C)C)NC(=O)[C@H](CCC(N)=O)NC(=O)[C@H](CC(=O)O)NC(=O)[C@@H](N)CCC(=O)O)C(=O)N[C@@H](CCCNC(N)N)C(=O)N[C@@H](CC(N)=O)C(=O)O (H-EDQLS[Orn(CH(NH2)2)][Orn(CH(NH2)2)]LAAL[Orn(CH(NH2)2)]N-OH),Kd,"protein: Vacuolar protein sorting-associating protein 4A, PDB entry 2jq9",33.4 µM (active)
CSCC[C@H](NC(=O)[C@H](CC(C)C)NC(=O)[C@H](CCC(=O)O)NC(=O)[C@H](CC(=O)O)NC(=O)[C@H](CC(C)C)NC(=O)[C@H](CCC(=O)O)NC(=O)[C@H](CCCNC(N)N)NC(=O)[C@@H](N)[C@@H](C)O)C(=O)N[C@@H](C)C(=O)N[C@@H](CO)C(=O)N[C@@H](CC(C)C)C(=O)N[C@@H](CO)C(=O)O (H-T[Orn(CH(NH2)2)]ELDELMASLS-OH),Kd,"protein: Focal Adhesion Targeting Domain(FAT), PDB entry 1ow6",4 µM (active)
same,Kd,"protein: Focal Adhesion Targeting Domain(FAT), PDB entry 1ow7",4 µM (active)
CSCC[C@@H]1NC(=O)[C@H](CCC(=O)O)NC(=O)[C@H](Cc2ccc(O)cc2)NC(=O)[C@H](CO)NC(=O)[C@H](CC(=O)O)NC(=O)[C@H](C)NC(=O)CNC(=O)[C@@H](N)CSSC[C@@H](C(=O)O)NC(=O)[C@H](CCCCN)NC(=O)[C@H](CCCNC(N)N)NC(=O)[C@H](C(C)C)NC(=O)CNC(=O)[C@H](CC(=O)O)NC(=O)[C@H](CCC(=O)O)NC(=O)[C@H](CCC(=O)O)NC1=O (H-CGADSYEMEEDGV[Orn(CH(NH2)2)]KC-OH; disulfide 1-16),Kd,"protein: mAb175 Antibody targeting a locally misfolded region of tumor associated EGFR, PDB entry 3g5y",0.035 µM (active)
same,Kd,"protein: mAb806 Antibody targeting a locally misfolded region of tumor associated EGFR, PDB entry 3g5v",0.016 µM (active)
CC(C)C[C@@H]1NC(=O)[C@H](C)NC(=O)[C@H](CCCNC(N)N)NC(=O)[C@H](CO)NC(=O)[C@H](CO)NC(=O)[C@H](CC(C)C)NC(=O)[C@H](CC(N)=O)NC(=O)[C@H](Cc2ccc(O)cc2)NC(=O)[C@H](CCC(N)=O)NC(=O)[C@@H](N)CSSC[C@@H](C(=O)O)NC(=O)[C@H](CCCCN)NC1=O,Kd,"protein: cetuximab Fab, PDB entry 4gw5",3.5 µM (active)
CC(C)[C@@H]1NC(=O)[C@H](CCC(=O)O)NC(=O)[C@H](Cc2ccc(O)cc2)NC(=O)[C@H](CCCNC(N)N)NC(=O)[C@H](CO)NC(=O)[C@@H](NC(=O)[C@H](C)N)CSCc2cc3cc(c2)CSC[C@H](NC(=O)[C@H](CC(=O)O)NC1=O)C(=O)N[C@@H](CCCNC(N)N)C(=O)NCC(=O)N[C@@H](CCCNC(N)N)C(=O)NCC(=O)N[C@@H](CO)C(=O)N[C@@H](C)C(=O)N[C@H](C(=O)O)CSC3 (H-ACS[Orn(CH(NH2)2)]YEVDC[Orn(CH(NH2)2)]G[Orn(CH(NH2)2)]GSAC-OH; linker 2-9-16 via TBMB),Kd,"protein: Urokinase-type plasminogen activator, PDB entry 3qn7",0.157 µM (active)
CC(C)C[C@@H]1NC(=O)[C@H](CCCNC(N)N)NC(=O)[C@H](CCCNC(N)N)NC(=O)[C@H]([C@@H](C)O)NC(=O)[C@H](CO)NC(=O)[C@H](CC(C)C)NC(=O)[C@H](CC(=O)O)NC(=O)[C@H](Cc2ccccc2)NC(=O)[C@H](CCC(N)=O)NC(=O)[C@@H](N)CSSC[C@@H](C(=O)O)NC(=O)[C@H](CCCCN)NC1=O,Kd,"protein: cetuximab Fab, PDB entry 4gw1",0.43 µM (active)
